Compound activity: PubChem BioAssay, The Scripps Research Institute Molecular Screening Center
Only some compounds are listed: those with a hit (about 2.3% of all), similar ones and a draw of the others.
LEDGF integ inh: blocks HIV-1 LEDGF/p75-dependent DNA integration; inhibition, % at 3.7 µM; AID 743269; hit rate 0.64% among 370,000; TR-FRET IN-LEDGF/p75 DNA integration, Eu/Cy5;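 active = inhibition above the screen-wide mean plus 3 SD, cut at about 13% in these data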;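 note: signal is the Cy5 over europium emission ratio at 671 and 618 nm; 0% = plate median of compound wells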
MBD2 inh: MBD2-methylated oligo binding inhibition. TR-FRET, MBD2 binding to methylated oligonucleotide. Q9UBB5. inhibition, % at 4.4 µM. hit rate 0.31% among 370,000; in the data active = inhibition above about 13%
UHRF1 MBD2 ctr: UHRF1 methyl-DNA binding inhibition; Q96T88; UHRF1 binding to methylated oligo, TR-FRET; inhibition, % at 4.4 µM; hit rate 0.75% among 370,000; AID 687016; in the data active = inhibition above about 21%;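 note: UHRF1 SRA domain binding a hemimethylated CpG hairpin DNA probe; 0% = median of test compound wells and 100% = reference inhibitor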
Target sequence (Q96T88 whole entry, looked up, the tested form may be a part): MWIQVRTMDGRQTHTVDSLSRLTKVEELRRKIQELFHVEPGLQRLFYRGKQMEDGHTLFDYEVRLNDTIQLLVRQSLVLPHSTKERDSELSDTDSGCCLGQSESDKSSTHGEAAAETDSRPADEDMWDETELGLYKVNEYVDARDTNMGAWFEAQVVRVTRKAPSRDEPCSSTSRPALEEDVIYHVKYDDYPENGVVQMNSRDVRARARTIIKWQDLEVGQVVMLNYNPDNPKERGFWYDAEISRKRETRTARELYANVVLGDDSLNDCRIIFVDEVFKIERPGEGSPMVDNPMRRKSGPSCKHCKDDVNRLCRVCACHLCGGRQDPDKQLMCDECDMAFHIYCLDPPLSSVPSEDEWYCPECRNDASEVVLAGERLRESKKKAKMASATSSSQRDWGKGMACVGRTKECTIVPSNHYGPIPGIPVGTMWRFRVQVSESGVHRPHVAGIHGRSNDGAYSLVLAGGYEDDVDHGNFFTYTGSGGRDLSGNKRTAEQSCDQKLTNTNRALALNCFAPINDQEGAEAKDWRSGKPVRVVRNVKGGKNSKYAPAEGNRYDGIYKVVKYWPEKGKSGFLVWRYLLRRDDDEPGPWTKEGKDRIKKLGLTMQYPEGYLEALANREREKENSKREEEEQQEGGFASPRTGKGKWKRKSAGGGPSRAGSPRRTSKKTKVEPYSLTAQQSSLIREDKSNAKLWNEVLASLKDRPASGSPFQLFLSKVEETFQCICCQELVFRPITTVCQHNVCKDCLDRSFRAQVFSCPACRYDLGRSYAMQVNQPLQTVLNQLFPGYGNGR
PLCg1 inh: PLC-gamma1 (human) inhibition, primary screen; P19174; purified PLC-gamma1, fluorogenic substrate, fluorescence; inhibition, % at 12.2 µM; hit rate 0.84% among 370,000; in the data active = inhibition above about 9.5%
PLCb3 inh: inhibitors of human phospholipase C beta3; Q01970; Purified PLC-beta3, fluorogenic substrate, fluorescence; hit rate 0.18% among 370,000; AID 720704; inhibition, % at 12.2 µM; in the data active = inhibition above about 11%;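 note: 0% = median of compound wells on plate and 100% = full blocker control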
Starred values were filed as active, the others as inactive; i = inactive.

SMILES	LEDGF integ inh	MBD2 inh	UHRF1 MBD2 ctr	PLCg1 inh	PLCb3 inh
O=C(CCc1ccccc1)N[C@H]1[C@H](O)CCC[C@@]12C(=O)N(Cc1ccccc1)c1ccc(-c3ccccc3)cc12	-3	6	1	4	-1
O=C(CCN1CCN(c2ccccc2)CC1)NNC(=O)c1cccc2ccccc12	5	2	-2	4	2
CC12CCC(=O)N1C(C(=O)Nc1ccc(Br)cc1Cl)CS2 (configuration not stated)	-1	-5	-3	-2	-7
Cc1nc(C(F)(F)F)ccc1C(=O)NCC(O)c1ccccc1 (configuration not stated)	-5	4	46*	0	-3
O=Cc1cccc(OCc2cn(CC(=O)c3ccc(O)cc3)nn2)c1	3	12	24*	1	-4
O=C(c1ccccc1C(F)(F)F)N1CCC(Oc2cccnc2)CC1	3	1	1	-1	-1
Cc1c(Br)c(=O)oc2c(Br)c(O)c(O)cc12	-3	10	31*	-368	-373
CCOc1cc(C(=O)Nc2ccc3c(c2)OCO3)ccc1OC(F)F	5	9	23*	-1	-2
Cc1nn(-c2ccc(C(=O)O)cc2)c(C)c1Cl	2	-1	2	1	0
Fc1cccc(CNC(=S)OC2CCC23CCC(c2ccccc2)CC3)c1 (configuration not stated)	-2	6	8	-2	0
O=C(C(=O)N1CCN(C(=O)Cc2ccccc2)CC1)c1cccc(C(F)(F)F)c1	2	-6	58*	0	0
O=C(Nc1ccc(NC(=O)c2ccco2)c(Cl)c1)c1ccccc1	-3	3	42*	-5	4
CCC(=O)Nc1ccc(N2CCN(Cc3ccccc3)CC2)cc1	0	1	1	5	-2
O=C(CCCc1ccccc1)Nc1cccnc1Cl	5	-1	5	3	12*
CCCC(=O)OC12CCCN(C1)/C(=C/c1ccccc1)C2 (configuration not stated)	-3	6	2	0	-5
O=C(Nc1cccc(OCC(=O)N2CCOCC2)c1)c1cccc([N+](=O)[O-])c1	1	-3	34*	0	0
COCCNC(=O)C1CCC(=O)N(c2ccc(OC)cc2)C1c1ccc(OC)c(OC)c1 (configuration not stated)	5	8	23*	-1	2
Clc1ccc(CNCC2CCCO2)cc1 (configuration not stated)	-3	5	2	-1	-5
Cn1c(SCCc2ccccc2)nnc1-c1ccco1	-4	7	1	1	-2
C/C(=N\Nc1ccc(Cl)c(C(=O)O)c1)c1cc2ccccc2o1	-2	-3	31*	-8	-12
Cc1nn(C)c(C)c1C1C(C#N)=C(N)OC2=C1C(=O)CCC2 (configuration not stated)	0	9	21*	3	2
CCOC(=O)c1c(C)n(O)c2ccc(Cl)cc2c1=O	-2	7	25*	i	i
COc1ccc(CCNC(=O)Cc2ccccc2)cc1OC	-5	-2	0	-1	-4
COc1ccc(CNC(=O)c2cccc(S(=O)(=O)N3CCCCC3)c2)cc1OC	0	-4	2	1	-4
O=C(NCc1cc(Cl)cc(Cl)c1)c1ccc2nc(COCCO)[nH]c2c1	0	1	21*	2	0
SMILES	LEDGF integ inh	MBD2 inh	UHRF1 MBD2 ctr	PLCg1 inh	PLCb3 inh
Nc1ccc2nc(SCC(=O)c3ccccc3)sc2c1	-1	-3	-7	-17	-25
O=C(Nc1ccc(F)cc1)Nc1c(-c2ccc(F)cc2)nc2ncccn12	-4	3	3	-42	-57
COc1nc(OC)nc(N2CCC(C(=O)N(C)Cc3ccco3)CC2)n1	2	0	1	2	-1
N#Cc1c(SCC(=O)Nc2ccc(C(F)(F)F)cc2)sc2c(O)cc(=O)[nH]c12	4	-3	2	-8	-19
COc1ccc(S(=O)(=O)N2CCN(C(=O)CSc3nc4ccccc4nc3N3CCCCC3)CC2)cc1	3	-7	0	0	-2
COc1ccc(-c2nc3c4ccccc4ccn3c2Cc2cccc(Cl)c2)cc1OC	-3	5	23*	-25	-44
Oc1ccc(/C=N\Nc2cc(N3CCOCC3)nc(N3CCOCC3)n2)c(O)c1	3	-9	-3	-71	-84
CC(=O)C1(C(=O)NC2CCCC2)CC(c2ccccn2)=NO1 (configuration not stated)	5	-3	-3	-4	0
Clc1ccc(CN2CCC(Cc3ccccc3)CC2)cc1	3	-1	2	11*	6
O=C(CSc1ccccc1)NC1CCCCN(Cc2cccc(Cl)c2)C1=O (configuration not stated)	-3	1	-1	-1	-1
O=C(NCCN1CCCCC1)Nc1ccc(F)cc1F	-5	-4	23*	1	-3
O=C(c1cccs1)N1C[C@H](O)[C@@H](n2cc(C3CC3)nn2)C[C@@H]1c1ccccc1	7	3	1	11*	4
COC(=O)CCCCC1SCC2NC(=O)NC21O (configuration not stated)	41*	0	-1	-8	-5
COC(=O)C[C@H]1CC[C@H]2[C@H](COc3ccc(NC(=O)C4CCOCC4)cc3C(=O)N2C)O1	5	7	4	6	3
Cc1cc(C)cc(CC2CC(=O)N(c3cc(C)ccc3C)C2=O)c1 (configuration not stated)	-1	-2	-1	1	-4
CC(=O)c1c(C)[nH]c(C(=O)OCC(=O)Nc2cc(Cl)ccc2[N+](=O)[O-])c1C	4	0	7	11*	10
CCC(Sc1nc2cc(OC)c(OC)cc2c(=O)n1Cc1ccc(OC)cc1)C(=O)NCCOC (configuration not stated)	4	-2	23*	2	-4
O=C(NCCN1C(=O)C2C3C=CC(C3)C2C1=O)c1cc(F)cc(F)c1 (configuration not stated)	-1	-2	1	-1	1
CCOc1cc(/C=N/Nc2ncnc(Cl)c2N)ccc1O	4	-8	-6	-6	-10
Cc1cc(C)c2c(c1)/C(=N/NS(=O)(=O)c1ccc(Br)cc1)CCC2	2	-2	0	3	2
CC(C)OCCCn1c(=NC(=O)c2cccs2)c(C#N)cc2c(=O)n3ccccc3nc21	9	6	30*	i	i
CNC(=S)N/N=C(\C)c1ccc2c(c1)OCO2	8	1	0	0	-6
COc1ccccc1-c1c(C)nn2c(N3CCN(c4ccccc4OC)CC3)cc(C)nc12	-3	1	26*	-4	-7
O=C(NN=C1CCN(Cc2ccccc2)CC1)C(O)c1ccccc1 (configuration not stated)	0	-2	49*	-3	-4
Oc1ccc(CNc2cccnc2)c2cccnc12	-2	0	-5	-1	1
CS(=O)(=O)c1ccc(Cl)c(NC(=O)CN2CCN(C(=O)c3cccs3)CC2)c1	2	7	23*	1	2
